According to PubChem BioAssay (NCATS):
Values without a mark were called inactive. Records with an inconclusive call do not appear. Active and inactive are the calls of the source. Unless noted, calls follow the shape of the dose curve; as a rule, active = well fitted curve in either direction with a large enough effect (not every such curve was filed as active); inconclusive = small, poorly fitted or top-dose-only effect, or another doubt; inactive = flat fitted curve, though single readings scatter.

Key:
[1] = AP1 Signaling Pathway (AID 357); conditions: ME-180 AP-1-bla reporter, EGF-induced, beta-lactamase ratio, 5 h; at 17.2 µM (top of the series) unless noted;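 also: ME-180 reporter cells stimulated with EGF at its EC50 level; % is scaled to controls: 0 for no effect and ±100 for the full control effect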
How it was run: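 A ratiometric CCF4 readout (405 nm excitation; 460 and 530 nm emission) quantified AP-1-driven beta-lactamase in ME-180 cells after 5 h with compound and EC50 EGF; AC50 values were derived for activators and inhibitors.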

[2] = NFAT Signaling Pathway (AID 444); conditions: Jurkat NFAT-bla M1, carbachol, beta-lactamase ratio, 5 h; at 17.2 µM (top of the series) unless noted;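 also: carbachol stimulus at about its EC50 of 1 µM final; % is scaled to controls: 0 for no effect and ±100 for the full control effect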
How it was run: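 Jurkat cells carrying an NFAT-driven β-lactamase reporter and co-transfected muscarinic M1 receptor were treated with compound plus carbachol (1 uM final, an EC50 level) for 5 h at 37 °C. CCF4 loading followed for 1 h at RT; 460/530 nm ratio gave %activity.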

[3] = Stat Signaling Pathway (AID 446); conditions: ME-180 SIE beta-lactamase reporter, IL-6 stimulated, 5 h; at 17.2 µM (top of the series) unless noted;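 also: ME-180 cervical cancer cells given 40 pM IL-6 alongside compound; SIE-controlled beta-lactamase reporter measured as 460/530 nm FRET emission ratio; % is scaled to controls: 0 for no effect and ±100 for the full control effect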
How it was run: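 Normalization used AC90 stimulation (300 pM IL-6) and AC90 inhibition (125 nM pan-JAK inhibitor at 40 pM IL-6). The underlying signal is SIE-driven beta-lactamase in ME-180 cells after 5 h IL-6 exposure with compound.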

[4] = molecular target: Glucocorticoid receptor (Homo sapiens) (UniProt P04150); test: GR-GFP Redistribution (AID 450;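 active = compounds whose dose series gives a full or clear partial fitted curve of increased nuclear translocation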; also: potency is read from the fitted curve at half-maximal effect)
[5] = qHTS Assay for Identification of Small Molecule Agonists for Hypoxia Response Element Signaling Pathway (AID 914; active = well fitted activation curve with a large enough effect in the signal ratio, with a control signal flat, not every such curve was filed as active; the % refers to the signal ratio; also: potency is read from the fitted curve at half-maximal effect; as to activation: % of control where 0% means no effect); conditions: ME-180 (cervical carcinoma) HRE-bla reporter, beta-lactamase ratio, CoCl2, 17 h; activation: stronger effect = higher value
How it was run: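 HRE-bla ME-180 cells with beta-lactamase reporter under hypoxia response element, compounds with EC50 CoCl2 for 17 hours at 37 C. CCF4 substrate, 460nm/530nm emission ratio gave %Activity; AC50 from titration series.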

[6] = molecular target: Glucocorticoid receptor (Homo sapiens) (UniProt P04150); test: GR-EFC Redistribution (AID 451; calls by dose curve; also: potency is read from the fitted curve at half-maximal effect); conditions: CHO-K1 GR-EFC translocation, beta-gal luminescence, 2 h
How it was run: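 CHO-K1 cells stably expressing nuclear-localized β-gal enzyme acceptor and GR fused C-terminally to the enzyme donor fragment; ligand-driven nuclear translocation restores β-gal by complementation. Compounds titrated up to 46 uM final, 2 h at 37 °C; luminescence read.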

[7] = molecular target: Mitogen-activated protein kinase 10 (Mus musculus) (UniProt Q61831); test: JNK3 AlphaScreen Assay (AID 530);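 also: kinase came from lysate of stimulated human HepG2 cells; signal reports phosphorylation of biotinylated GST-cJun 1-79 at Ser73 with 10 µM ATP; % is scaled to controls: 0 for no effect and ±100 for the full control effect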
How it was run: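 Biotinylated GST-cJun(1-79) served as substrate for JNK3 in HepG2 lysates stimulated with IL-1beta and TNF-alpha. ATP was 10 uM final, pH 7.6. Ser73 phosphorylation was quantified by AlphaScreen (680 nm excitation).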

[8] = molecular target: 3',5'-cyclic-AMP phosphodiesterase 4B (Homo sapiens) (UniProt Q07343); test: qHTS Assay for Inhibitors of PDE-IV (AID 607; active = well fitted activation curve with a large enough effect in the main read-out, with a control signal flat, not every such curve was filed as active; also: % of control where 0% means no effect)
How it was run: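 HEK293 ACTOne cells with CNG channel (1000/well), endogenous PDE4; membrane potential dye, compounds up to 22.9 uM final. Fluorescence Ex 535/Em 590; RO 20-1724 (100 uM final) as reference.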

[9] = molecular target: Cytochrome P450 3A4 (Homo sapiens) (UniProt P08684); test: qHTS Assay for Activators of Cytochrome P450 3A4 (AID 885; active = well fitted curve in the direction sought with a large enough effect; an effect the other way counts as inactive or inconclusive; also: nearly all actives have a fitted effect of over 65% in size)
How it was run: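 Human CYP3A4 dealkylates Luciferin-PPXE to luciferin, which luciferase detection converts to light. Substrate was at its KM (25uM), buffer 200mM KPO4, reaction 60 min at RT.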

[10] = qHTS Assay for Identification of Small Molecule Agonists for Thrombopoietin (TPO) Signaling Pathway (AID 917; active = well fitted curve in the direction sought with a large enough effect; an effect the other way counts as inactive or inconclusive; also: % is scaled to controls: 0 for no effect and ±100 for the full control effect)
How it was run: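 Luciferase reporter (Glycoprotein IIb promoter) in IL-3-deprived Ba/F3 cells carrying human TPO receptor; compounds co-added with 26 pM TPO, incubated 24 h, 37 C. Steadylite luminescence measured after 10 min.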

[11] = molecular target: Pyruvate kinase (Leishmania mexicana) (UniProt Q27686); test: qHTS Validation Assay for Inhibitors of Leishmania Mexicana Pyruvate Kinase (AID 945; active = well fitted curve in the direction sought with a large enough effect; an effect the other way counts as inactive or inconclusive;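 also: 0% = DMSO only neutral control wells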)
How it was run: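 Eight-point qHTS titrations in triplicate, data normalized to DMSO neutral control. Reaction: 0.2 nM LmPYK E451W mutant, 0.5 mM PEP, 0.1 mM ADP, 7 mM MgCl2, pH 7.2, one hour at room temperature; luminescent ATP detection.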

[12] = molecular target: Pyruvate kinase PKM (Homo sapiens) (UniProt P14618); test: qHTS Assay for Activators of Human Muscle Pyruvate Kinase (AID 954; active = well fitted curve in the direction sought with a large enough effect, not every such curve was filed as active;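 also: 0% = uninhibited enzyme and -100% = no enzyme or full thiadiazolimine inhibition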)
How it was run: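 Compound pinned into substrate mix (0.5 mM PEP, 0.1 mM ADP), then 0.1 nM PKM2 added; 1 h, RT. Stop/detection luciferase reagent added, luminescence read. Normalized to no-inhibition and no-enzyme or reference-inhibitor controls.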

[13] = molecular target: Alpha-galactosidase A (Homo sapiens) (UniProt P06280); test: Counterscreen for Glucocerebrosidase Inhibitors: qHTS Assay for Human alpha-Galactosidase at pH 4.5 (AID 992; active = well fitted curve in the direction sought with a large enough effect; an effect the other way counts as inactive or inconclusive; also: 0% is about no effect)
How it was run: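 Steps: enzyme (2 nM final), then compound across 0.7 nM to 77 uM, then 80 uM fluorogenic galactopyranoside substrate; incubate 20 min at room temperature; quench at pH 10; measure fluorescence at 365/440 nm.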

[14] = molecular target: alpha-glucosidase (Oryza sativa, rice) (UniProt Q653V4); test: Counterscreen for Glucocerebrosidase Inhibitors: qHTS Assay for Rice alpha-Glucosidase at pH 5.0 (AID 997; active = well fitted curve in the direction sought with a large enough effect; an effect the other way counts as inactive or inconclusive;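 also: 0% = full activity with enzyme and -100% = basal without enzyme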)
How it was run: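 Endpoint fluorogenic assay at pH 5.0: compounds (0.7 nM to 77 uM) titrated against 4 nM rice enzyme and 400 uM 4-MU-alpha-glucoside for 20 min at room temperature; NaOH/glycine stop, read ex 365/em 440 nm, Hill-fitted AC50.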

Chain of Glucocorticoid receptor (Homo sapiens) (P04150 whole entry, looked up, the tested form may be a part): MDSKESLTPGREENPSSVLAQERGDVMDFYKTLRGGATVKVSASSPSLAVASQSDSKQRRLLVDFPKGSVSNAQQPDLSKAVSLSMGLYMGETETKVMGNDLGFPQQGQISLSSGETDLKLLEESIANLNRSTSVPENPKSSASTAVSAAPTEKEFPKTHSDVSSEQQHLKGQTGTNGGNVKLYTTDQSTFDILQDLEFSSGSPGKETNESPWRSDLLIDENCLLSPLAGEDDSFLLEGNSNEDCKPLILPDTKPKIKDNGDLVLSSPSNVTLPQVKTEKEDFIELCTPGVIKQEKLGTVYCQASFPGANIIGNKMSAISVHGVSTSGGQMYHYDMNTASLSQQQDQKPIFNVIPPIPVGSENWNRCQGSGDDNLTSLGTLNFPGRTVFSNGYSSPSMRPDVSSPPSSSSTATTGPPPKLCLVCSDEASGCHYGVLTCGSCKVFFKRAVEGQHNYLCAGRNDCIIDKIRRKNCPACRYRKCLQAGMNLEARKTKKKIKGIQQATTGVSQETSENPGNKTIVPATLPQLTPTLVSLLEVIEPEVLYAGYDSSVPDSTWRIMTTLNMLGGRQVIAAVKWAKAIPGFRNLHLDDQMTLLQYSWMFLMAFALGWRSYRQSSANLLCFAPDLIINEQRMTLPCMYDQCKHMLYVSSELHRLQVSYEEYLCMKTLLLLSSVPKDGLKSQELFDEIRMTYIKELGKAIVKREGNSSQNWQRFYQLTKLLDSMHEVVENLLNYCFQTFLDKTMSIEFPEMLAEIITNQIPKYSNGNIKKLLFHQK
Chain of 3',5'-cyclic-AMP phosphodiesterase 4B (Homo sapiens) (Q07343 whole entry, looked up): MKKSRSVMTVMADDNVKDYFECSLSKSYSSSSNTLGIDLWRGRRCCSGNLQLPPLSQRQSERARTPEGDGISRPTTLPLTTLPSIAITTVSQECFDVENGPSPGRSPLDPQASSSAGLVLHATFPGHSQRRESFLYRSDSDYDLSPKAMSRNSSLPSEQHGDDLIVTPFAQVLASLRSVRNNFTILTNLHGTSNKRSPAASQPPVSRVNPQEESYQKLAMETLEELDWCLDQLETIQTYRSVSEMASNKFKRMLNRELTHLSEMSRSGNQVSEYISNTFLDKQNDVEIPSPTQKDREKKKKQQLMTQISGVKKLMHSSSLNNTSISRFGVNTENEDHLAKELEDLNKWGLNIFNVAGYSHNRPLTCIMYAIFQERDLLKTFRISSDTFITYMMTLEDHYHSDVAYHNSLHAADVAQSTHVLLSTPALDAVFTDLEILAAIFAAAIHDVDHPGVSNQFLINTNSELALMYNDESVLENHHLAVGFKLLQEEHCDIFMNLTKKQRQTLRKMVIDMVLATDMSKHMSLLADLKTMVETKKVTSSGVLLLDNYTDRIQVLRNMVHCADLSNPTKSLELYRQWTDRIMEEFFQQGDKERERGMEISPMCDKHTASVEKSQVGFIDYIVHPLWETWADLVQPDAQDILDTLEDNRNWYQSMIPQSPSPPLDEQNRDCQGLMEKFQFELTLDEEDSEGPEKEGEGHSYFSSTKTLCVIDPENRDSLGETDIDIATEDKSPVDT
Chain of Cytochrome P450 3A4 (Homo sapiens) (P08684 whole entry, looked up): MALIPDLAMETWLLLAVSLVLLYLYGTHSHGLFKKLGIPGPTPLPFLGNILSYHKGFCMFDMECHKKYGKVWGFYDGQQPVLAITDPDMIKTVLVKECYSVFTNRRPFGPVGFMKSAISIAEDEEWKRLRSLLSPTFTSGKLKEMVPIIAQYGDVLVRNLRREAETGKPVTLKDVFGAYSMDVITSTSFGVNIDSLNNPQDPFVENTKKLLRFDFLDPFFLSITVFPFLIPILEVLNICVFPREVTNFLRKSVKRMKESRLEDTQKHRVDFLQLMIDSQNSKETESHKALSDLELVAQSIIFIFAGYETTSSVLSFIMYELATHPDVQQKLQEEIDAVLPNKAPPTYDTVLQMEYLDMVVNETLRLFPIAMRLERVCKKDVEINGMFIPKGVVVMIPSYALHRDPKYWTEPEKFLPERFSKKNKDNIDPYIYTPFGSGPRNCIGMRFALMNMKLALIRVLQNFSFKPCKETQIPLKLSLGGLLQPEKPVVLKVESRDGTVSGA
Chain of Pyruvate kinase PKM (Homo sapiens) (P14618 whole entry, looked up): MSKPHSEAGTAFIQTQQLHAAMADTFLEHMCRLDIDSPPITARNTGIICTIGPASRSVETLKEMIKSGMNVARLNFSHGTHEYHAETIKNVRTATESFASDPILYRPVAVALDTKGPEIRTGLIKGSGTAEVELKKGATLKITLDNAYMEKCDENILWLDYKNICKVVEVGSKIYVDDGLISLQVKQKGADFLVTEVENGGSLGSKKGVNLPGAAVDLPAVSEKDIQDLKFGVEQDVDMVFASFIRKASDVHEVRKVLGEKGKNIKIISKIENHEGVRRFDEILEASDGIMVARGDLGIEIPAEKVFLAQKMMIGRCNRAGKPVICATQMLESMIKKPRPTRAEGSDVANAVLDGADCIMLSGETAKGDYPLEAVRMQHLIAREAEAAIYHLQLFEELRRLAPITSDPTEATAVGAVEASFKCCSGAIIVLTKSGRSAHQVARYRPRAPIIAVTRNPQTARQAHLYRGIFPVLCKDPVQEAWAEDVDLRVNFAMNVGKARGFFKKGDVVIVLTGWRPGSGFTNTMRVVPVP
Chain of Pyruvate kinase (Leishmania mexicana) (Q27686 2-499 E452W): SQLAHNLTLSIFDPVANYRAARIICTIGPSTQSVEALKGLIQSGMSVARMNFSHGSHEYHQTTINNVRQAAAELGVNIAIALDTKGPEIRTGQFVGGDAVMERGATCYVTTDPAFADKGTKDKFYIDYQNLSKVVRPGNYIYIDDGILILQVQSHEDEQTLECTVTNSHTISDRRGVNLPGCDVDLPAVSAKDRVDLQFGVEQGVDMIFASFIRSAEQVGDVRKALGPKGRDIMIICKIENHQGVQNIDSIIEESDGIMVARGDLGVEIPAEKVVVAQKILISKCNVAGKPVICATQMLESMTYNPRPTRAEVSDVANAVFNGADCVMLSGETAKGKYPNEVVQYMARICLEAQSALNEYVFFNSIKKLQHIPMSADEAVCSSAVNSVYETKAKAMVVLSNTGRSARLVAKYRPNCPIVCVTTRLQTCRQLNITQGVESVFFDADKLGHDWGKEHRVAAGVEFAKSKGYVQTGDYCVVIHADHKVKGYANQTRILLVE
Chain of Alpha-galactosidase A (Homo sapiens) (P06280 whole entry, looked up): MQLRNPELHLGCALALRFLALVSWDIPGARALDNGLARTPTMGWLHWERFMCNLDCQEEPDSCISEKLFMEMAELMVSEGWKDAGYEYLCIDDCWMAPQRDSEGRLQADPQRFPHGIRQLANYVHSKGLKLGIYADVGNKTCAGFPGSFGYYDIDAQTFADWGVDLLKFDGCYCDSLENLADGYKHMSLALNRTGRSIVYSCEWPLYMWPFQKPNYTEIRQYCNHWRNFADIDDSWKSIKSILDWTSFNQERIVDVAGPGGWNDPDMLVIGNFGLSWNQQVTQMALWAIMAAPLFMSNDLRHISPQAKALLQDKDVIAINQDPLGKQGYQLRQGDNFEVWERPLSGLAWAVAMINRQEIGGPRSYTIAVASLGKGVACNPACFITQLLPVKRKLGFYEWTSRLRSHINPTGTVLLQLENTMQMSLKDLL

SMILES: CN(CCNC(=O)c1ccc(/C=N/O)nc1)Cc1ccccc1
- activity change, negative = inhibition [1]: 0.297%
- activity change, negative = inhibition [2]: -21.1%
- activity, negative = inhibition [3]: -0.957%
- Potency [4]: > 20.6 µM
- activation [5]: 9.65%

SMILES: O=C(c1ccc(=O)oc1)N1CCN(C(c2ccccc2)c2ccccc2)CC1
- activity change, negative = inhibition [1]: 26.4%
- activity change, negative = inhibition [2]: -101% (active)
- activity, negative = inhibition [3]: -15.5%
- Potency [4]: > 20.6 µM
- activation [5]: 9.9%

SMILES: C=CCn1c(=N)c(C(=O)OCC)cc2c(=O)n3cccc(C)c3nc21
- activity change, negative = inhibition [1]: 15.5%
- activity change, negative = inhibition [2]: -23.4%
- activity, negative = inhibition [3]: 28.1%
- Potency [4]: > 20.6 µM
- Potency [5]: 10 µM (active)

SMILES: COc1ccc(C2CC(=O)c3sc(N)nc3C2)cc1 (stereo not given)
- activity change, negative = inhibition [1]: -9.21%
- activity change, negative = inhibition [2]: 5.45%
- activity, negative = inhibition [3]: 3.6%
- Potency [4]: > 20.6 µM
- activation [5]: -11%

SMILES: CN(C=C1C(=O)CC(C)(C)CC1=O)CCN1CCNCC1
- activity change, negative = inhibition [1]: 19.5%
- activity change, negative = inhibition [2]: -19.2%
- activity, negative = inhibition [3]: 4.61%
- Potency [4]: > 20.6 µM
- activation [5]: -4.98%

SMILES: O=c1cc(N2CCCCC2)nc2n1CCCS2
- activity change, negative = inhibition [1]: -18.5%
- activity change, negative = inhibition [2]: -21.5%
- activity, negative = inhibition [3]: -10.2%
- Potency [4]: > 20.6 µM
- Potency [5]: 6.31 µM (active)

SMILES: CCCC(=O)N(Cc1cc2ccccc2[nH]c1=O)c1ccccc1OC
- activity change, negative = inhibition [1]: -6.44%
- activity change, negative = inhibition [2]: 22.4%
- activity, negative = inhibition [3]: 5.08%
- Potency [4]: > 20.6 µM
- activation [5]: -13.3%

SMILES: CCCCOc1ccccc1C(=O)NCCCCCC(=O)O
- activity change, negative = inhibition [1]: 10.2%
- activity change, negative = inhibition [2]: 11.6%
- activity, negative = inhibition [3]: 2.29%
- Potency [4]: > 20.6 µM
- activation [5]: 8%

SMILES: CC(C)OC(=O)CCNc1n[nH]c(=O)[nH]c1=O
- activity change, negative = inhibition [1]: 5.78%
- activity change, negative = inhibition [2]: 0.573%
- Potency [4]: > 20.6 µM

SMILES: CC(C)c1nc(N2CCOCC2)c(C#N)c2c1COC(C)(C)C2
- activity change, negative = inhibition [1]: -19.1%
- activity change, negative = inhibition [2]: -4.43%
- activity, negative = inhibition [3]: 11.9%
- Potency [4]: > 20.6 µM
- activation [5]: -24.7%

SMILES: COCc1cc(C)nc(N)c1C#N
- activity change, negative = inhibition [1]: 5.99%
- activity change, negative = inhibition [2]: -10.9%
- activity, negative = inhibition [3]: -0.857%
- activation [5]: 1.6%

SMILES: Cc1cccc(OCc2nc(C)cc(=O)[nH]2)c1
- activity change, negative = inhibition [1]: 9.24%
- activity change, negative = inhibition [2]: -0.73%
- Potency [4]: > 20.6 µM

SMILES: CCn1c(-c2ccco2)n[nH]c1=S
- activity change, negative = inhibition [1]: 14%
- activity change, negative = inhibition [2]: 4.37%
- activity, negative = inhibition [3]: 4.5%
- Potency [4]: > 20.6 µM
- activation [5]: 13.1%

SMILES: O=C1C2ON(c3ccccc3)C(c3cccnc3)C2C(=O)N1Cc1ccccc1 (stereo not given)
- activity change, negative = inhibition [1]: -15.2%
- activity change, negative = inhibition [2]: -1.42%
- activity, negative = inhibition [3]: -8.95%
- Potency [4]: > 20.6 µM
- activation [5]: 1.83%

SMILES: O=C(C[N+]12CN3CN(CN(C3)C1)C2)c1ccc(-c2ccccc2)cc1
- activity change, negative = inhibition [1]: 8.23% [at 7.69 µM]
- activity change, negative = inhibition [2]: -2.51% [at 7.69 µM]
- activity, negative = inhibition [3]: 0.439% [at 7.69 µM]
- Potency [6]: > 9.22 µM
- activity change, negative = inhibition [7]: -2.86% [at 11.4 µM]
- Potency [8]: inactive
- activity change, positive = activation [9]: -51.5% [at 11.4 µM]

SMILES: CC(=O)CCn1c(=O)n(CCC(C)=O)c(=O)n(CCC(C)=O)c1=O
- activity change, negative = inhibition [1]: 5.12%
- activity change, negative = inhibition [2]: 6.61%
- activity, negative = inhibition [3]: -1.84%
- activation [5]: 11.1%

SMILES: Cc1nn(CCO)c2c1C(=O)CCC2
- activity change, negative = inhibition [1]: 3.9%
- activity change, negative = inhibition [2]: -9.31%
- activity, negative = inhibition [3]: 5.4%
- Potency [4]: > 20.6 µM
- activation [5]: 12.2%

SMILES: CN1[C@@H]2CC(OC(=O)[C@@H](CO)c3ccccc3)C[C@H]1[C@H]1O[C@H]12 (stereo not given in full)
- activity change, negative = inhibition [1]: 4.86% [at 38 µM]
- activity change, negative = inhibition [2]: -57.6% [at 38 µM] (active)
- activity, negative = inhibition [3]: 13.4% [at 38 µM]
- Potency [8]: inactive
- Potency [10]: inactive
- Potency [11]: inactive
- outcome [12]: inactive
- outcome [13]: inactive
- outcome [14]: inactive

SMILES: CC1(C)C2CCC1(C)C(OC(=O)CC(=O)O)C2 (stereo not given)
- activity change, negative = inhibition [1]: 4.82%
- activity change, negative = inhibition [2]: 8.38%
- Potency [4]: > 20.6 µM

SMILES: O=c1c2ccccc2ncn1Cc1ccco1
- activity change, negative = inhibition [1]: 14.1%
- activity change, negative = inhibition [2]: -4.44%
- activity, negative = inhibition [3]: 2.8%
- activation [5]: 2.2%

SMILES: COc1cc(-c2nn3c(COc4ccccc4)nnc3s2)cc(OC)c1OC
- activity change, negative = inhibition [1]: 0.0695%
- activity change, negative = inhibition [2]: 11.1%
- Potency [4]: > 20.6 µM
